The record followed here is PubChem BioAssay.

Assay [1] deals with TRPC4 beta (transient receptor potential cation channel C4), mouse. Nature of the assay: TRPC4 cation channel opening, retest – cell-based, Fluo4 calcium, HEK293 TRPC4beta/mu-opioid, duplicates, 10 µM, confirmation (AID 2426;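 active = fluorescence ratio normalized to control raised more than 50% in primary screen plus both repeat runs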). The following applies: Fluo4 calcium fluorescence, at 10 µM; stronger effect = higher value.
Assay [2] relates to transient receptor potential cation channel C4 beta (TRPC4), mouse. Nature of the assay: TRPC4 cation channel opening, second retest – cell-based, second round, Fluo4, HEK293 TRPC4beta/mu-opioid, 1 µM, confirmation (AID 2461;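 active = primary screen active and over 50% activation in each of two duplicate runs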). The following applies: Fluo4 calcium fluorescence, at 1 µM; stronger effect = higher value.
The subject of assay [3] is TRPC4 (transient receptor potential cation channel C4 beta), mouse. Nature of the assay: potentiation of DAMGO EC20 TRPC4 response – cell-based, second round, Fluo-4, HEK293 TRPC4beta/mu-opioid, 1 µM, confirmation (AID 2554;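 active = primary screen hit whose fluorescence ratio, in both repeats, exceeds the weak agonist control mean by 3 SD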). The following applies: DAMGO EC20, Fluo-4 calcium flux, at 1 µM; stronger effect = higher value.
The test system of assay [4] is TRPC4 beta (transient receptor potential cation channel C4), mouse. In words: potentiation of DAMGO EC20 TRPC4 response – cell-based, Fluo-4, HEK293 TRPC4beta/mu-opioid, confirmation (AID 2555;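 active = primary screen hit whose calcium fluorescence ratio, in both repeats, exceeds the weak agonist control mean by 3 SD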). The settings on record: DAMGO EC20, Fluo-4 calcium flux, at 10 µM; stronger effect = higher value.
Assay [5] deals with Short transient receptor potential channel 4 (Mus musculus) (UniProt Q9QUQ5). Nature of the assay: blockers of DAMGO-evoked TRPC4 calcium flux – cell-based, Fluo4, HEK293 TRPC4beta/mu-opioid, confirmation (AID 2636;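 active = calcium signal cut by more than 3 SD below the full-agonist control yet still positive, in both repeats and the earlier primary screen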). The settings on record: at 10 µM; stronger effect = higher value. (In general: Calcium flux is commonly read through the fluorescence of an indicator in the cells.)
The target is the same in assay [6]. Nature of the assay: blockers of DAMGO-evoked TRPC4 calcium flux – cell-based, second round, Fluo4, HEK293 TRPC4beta/mu-opioid, 1 µM, confirmation (AID 2637;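 active = calcium signal ratio cut to more than 3 SD under the fully stimulated control mean yet still positive, in both repeats and the primary screen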). The settings on record: at 1 µM; stronger effect = higher value.
Assay [7] shares this target. Nature of the assay: calcium entry via TRPC4 opening agents – cell-based, HEK293 TRPC4/mu-opioid, Fluo-4 calcium, dose response (AID 434937;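 active = primary screen activator hit with a dose response curve and TRPC4 channel activation at any tested dose; inactive = no activation, no dose response, or not a primary hit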).
Assay [8] shares this target. In words: potentiation of DAMGO-evoked TRPC4 calcium signal – cell-based, HEK293 TRPC4/mu-opioid, Fluo-4 calcium, EC20 DAMGO, dose response (AID 434941).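 Also: calcium entry triggered by an EC20 dose of DAMGO at the co-expressed mu-opioid receptor.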
The target is the same in assay [9]. Nature of the assay: block of DAMGO-driven TRPC4 calcium entry – cell-based, HEK293 TRPC4/mu-opioid, Fluo-4 calcium, dose response (AID 434942;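 active = primary screen inhibitor hit that blocks the TRPC4 channel at some tested dose, yielding a dose curve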).
For assay [10], the target named is Short transient receptor potential channel 6 (Mus musculus) (UniProt Q61143). Nature of the assay: TRPC6 blockade by TRPC4 inhibitor hits – cell-based, HEK293, membrane potential dye, duplicate, selectivity assay for TRPC4 inhibitor project, confirmation (AID 434948;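 active = active in primary screen and both duplicates, each dropping signal beyond three positive-control SD with fluorescence still positive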). The following applies: HEK293 TRPC6, membrane potential dye fluorescence, at 10 µM, stimulated with maximal-effect acetylcholine; stronger effect = higher value.

Assay [11] shares this target. Nature of the assay: TRPC6 opening by TRPC4 activator hits – cell-based, HEK293, membrane potential dye, duplicate, selectivity assay for TRPC4 activator project, confirmation (AID 434950;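 active = membrane potential signal rise above negative control mean plus 3 SD in both duplicates, also active in the earlier TRPC4 screen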;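 as to activation: 0% = buffer only wells and 100% = acetylcholine maximal-effect wells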). The following applies: HEK293 TRPC6, membrane potential fluorescence, at 10 µM; activation: stronger effect = higher value; outcome: activation.
Assay [12] shares this target. In words: positive modulators of mouse TRPC6 channel – HEK293 cells, membrane potential dye, duplicate, selectivity assay for TRPC4 potentiator project, confirmation (AID 434952;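 active = compound raising the membrane signal above positive-control mean plus 3 SD in both repeats, and a primary screen hit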). The following applies: HEK293 TRPC6, membrane potential dye fluorescence, at 10 µM, maximal acetylcholine added after compound; stronger effect = higher value.
Assay [13] concerns the target Short transient receptor potential channel 4 (Mus musculus) (UniProt Q9QUQ5). In words: calcium flux activators in TRPC4/5HT1a cells, counter-screen for TRPC4 activator project, cell-based, second counter screen, HEK293 TRPC4/5HT1a, Fluo-4 (AID 434977;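 active = calcium signal rise above buffer-control mean plus 5 SD in both duplicates, and also a hit in the primary screen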). The settings on record: Fluo-4 calcium flux, at 10 µM; stronger effect = higher value.
Assay [14] is described as follows: serotonin-gated TRPC4 signal block – cell-based, second counter screen, HEK293 TRPC4/5HT1a, Fluo-4, counter-screen for TRPC4 inhibitor project, confirmation (AID 434978;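 active = primary screen active whose calcium signal fell more than 3 SD beyond the full-serotonin control mean in both duplicate plates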;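 also: serotonin given first at submaximal then at maximal dose after compound preincubation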). The settings on record: Fluo-4 calcium flux, at 10 µM, serotonin added to trigger calcium flux; stronger effect = higher value. A general note: Counterscreens check selectivity or assay interference.
Assay [15] relates to TRPC4 (mouse), co-expressed with 5HT1a in HEK293. In words: enhancement of serotonin-evoked TRPC4 response – cell-based, second counter screen, HEK293 TRPC4/5HT1a, Fluo-4, counter-screen for TRPC4 potentiator project, confirmation (AID 434979;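 active = signal rise over 3 SD above mean of control wells given weak agonist, in both repeats and first screen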). The settings on record: Fluo-4 calcium flux, at 10 µM, serotonin added at its EC20 dose; stronger effect = higher value.
The nature of assay [16]: nonspecific calcium rise without TRPC4 – cell-based, HEK293 mu-opioid receptor line, counter-screen for TRPC4 activator project, confirmation (AID 449723;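 active = hit in primary screen, with calcium signal over 5 SD above buffer well mean in both duplicates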;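 also: counter screen cells carry the mu-opioid receptor alone and lack TRPC4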). The following applies: HEK293 mu-opioid cells, Fluo-4 calcium fluorescence, at 10 µM; stronger effect = higher value.
Assay [17] is described as follows: nonspecific potentiation of DAMGO calcium response – cell-based, HEK293 mu-opioid receptor line, counter-screen for TRPC4 allosteric potentiator project, confirmation (AID 449724;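 active = calcium signal rise more than 3 SD above the low-dose agonist control mean, in both duplicate plates and the primary screen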;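 also: HEK293 cells carrying mu-opioid receptor only with no TRPC4 channel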). The settings on record: HEK293 mu-opioid receptor cells, Fluo-4 calcium flux, at 10 µM, compound added before EC20 DAMGO stimulus; stronger effect = higher value.

The structures appear in SMILES notation. For some of these results: Results with a measured potency or affinity are listed apart. Activity calls are given as the source filed them.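 The calls were made as follows, unless noted: active = earlier screen potentiator hit that boosts the TRPC4 ion channel at some dose, with a dose response; inactive = no potentiation, no dose response, or not a prior hit.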

Short transient receptor potential channel 4 (Mus musculus), sequence (Q9QUQ5 whole entry, looked up): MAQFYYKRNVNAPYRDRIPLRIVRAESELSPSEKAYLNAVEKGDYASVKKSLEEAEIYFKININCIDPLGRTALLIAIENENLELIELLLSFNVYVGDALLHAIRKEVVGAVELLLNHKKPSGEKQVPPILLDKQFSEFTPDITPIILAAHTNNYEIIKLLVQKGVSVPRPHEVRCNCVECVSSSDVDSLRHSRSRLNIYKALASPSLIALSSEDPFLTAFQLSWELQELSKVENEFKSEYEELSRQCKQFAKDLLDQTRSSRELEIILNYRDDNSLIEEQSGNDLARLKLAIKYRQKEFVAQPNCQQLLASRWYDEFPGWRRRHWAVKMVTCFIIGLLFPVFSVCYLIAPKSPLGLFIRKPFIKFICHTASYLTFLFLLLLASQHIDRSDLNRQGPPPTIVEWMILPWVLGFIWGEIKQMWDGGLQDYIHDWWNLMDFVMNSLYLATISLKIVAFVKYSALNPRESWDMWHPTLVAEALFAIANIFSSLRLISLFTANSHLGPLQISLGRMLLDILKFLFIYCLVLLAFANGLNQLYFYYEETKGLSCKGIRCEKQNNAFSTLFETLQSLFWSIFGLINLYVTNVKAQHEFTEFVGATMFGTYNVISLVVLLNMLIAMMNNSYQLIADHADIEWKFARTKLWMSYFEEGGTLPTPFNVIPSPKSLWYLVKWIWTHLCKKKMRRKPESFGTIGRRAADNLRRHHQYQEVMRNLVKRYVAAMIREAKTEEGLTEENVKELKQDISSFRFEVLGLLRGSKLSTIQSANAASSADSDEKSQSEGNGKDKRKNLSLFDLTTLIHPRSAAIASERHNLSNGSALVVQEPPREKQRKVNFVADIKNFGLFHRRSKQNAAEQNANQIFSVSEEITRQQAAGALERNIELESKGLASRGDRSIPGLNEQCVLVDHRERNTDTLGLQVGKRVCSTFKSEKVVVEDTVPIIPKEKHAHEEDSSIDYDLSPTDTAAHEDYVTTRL
Short transient receptor potential channel 6 (Mus musculus), sequence (Q61143 whole entry, looked up): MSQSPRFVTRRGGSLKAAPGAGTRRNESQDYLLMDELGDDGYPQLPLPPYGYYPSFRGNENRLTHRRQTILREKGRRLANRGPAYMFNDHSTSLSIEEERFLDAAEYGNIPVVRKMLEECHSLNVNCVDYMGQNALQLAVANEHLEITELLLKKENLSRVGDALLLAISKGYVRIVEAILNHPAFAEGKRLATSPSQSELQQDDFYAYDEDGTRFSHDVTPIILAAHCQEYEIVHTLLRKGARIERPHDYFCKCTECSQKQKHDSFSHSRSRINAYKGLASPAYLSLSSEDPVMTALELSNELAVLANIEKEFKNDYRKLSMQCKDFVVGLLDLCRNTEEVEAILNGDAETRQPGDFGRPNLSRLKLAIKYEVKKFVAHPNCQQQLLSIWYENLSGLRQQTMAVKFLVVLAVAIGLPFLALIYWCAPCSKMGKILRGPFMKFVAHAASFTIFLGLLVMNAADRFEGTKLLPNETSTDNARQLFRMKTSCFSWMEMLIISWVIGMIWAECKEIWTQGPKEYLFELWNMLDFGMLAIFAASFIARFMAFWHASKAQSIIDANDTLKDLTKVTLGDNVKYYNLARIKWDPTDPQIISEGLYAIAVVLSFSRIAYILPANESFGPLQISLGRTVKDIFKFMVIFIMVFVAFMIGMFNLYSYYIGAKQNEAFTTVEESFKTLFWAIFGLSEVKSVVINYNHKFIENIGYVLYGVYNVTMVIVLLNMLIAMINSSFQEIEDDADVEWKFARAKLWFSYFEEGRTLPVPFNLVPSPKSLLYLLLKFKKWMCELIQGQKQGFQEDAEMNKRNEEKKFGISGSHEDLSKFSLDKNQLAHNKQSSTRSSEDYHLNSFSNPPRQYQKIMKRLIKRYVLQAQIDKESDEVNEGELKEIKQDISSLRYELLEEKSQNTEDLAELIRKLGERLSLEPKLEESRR

Consider `O=c1oc2ccccc2c(O)c1/C=C1\C=Nc2ccccc21`, for which the result in assay [1], in assay [2], in assay [3], in assay [4], in [5] and in [6] was inactive. Besides, the result in assay [7], in [8], in assay [9], in assay [10], in assay [12] and in assay [13] was inactive. In addition, the outcome in assay [14], in assay [15], in [16] and in [17] was inactive. Also, in assay [11], the activation is 32.5% (active).
As for `N=C(N)SCc1cn2ccccc2n1`, the outcome in assay [1], in assay [2], in assay [3], in assay [4], in [5] and in assay [6] was inactive. For the same molecule, the outcome in [7], in [8], in assay [9], in assay [10], in assay [11] and in assay [12] was inactive. In addition, the outcome in [13], in assay [14], in assay [16] and in assay [17] was inactive. The potentiation in assay [15] was 8.53% (active).
As for `O=[N+]([O-])c1ccc(N2CCCC2)nc1N1CCCC1`, the outcome in [1], in [2], in [3], in assay [4], in assay [5] and in [6] was inactive. The outcome in assay [7], in assay [8], in assay [9], in assay [10], in assay [11] and in assay [12] was inactive. Also, the outcome in assay [13], in assay [14], in assay [15], in assay [16] and in assay [17] was inactive.
With `COC(=O)CC(NC(=S)NC(=O)c1ccccc1)c1ccc(Br)cc1` (stereo not drawn), the result in assay [1], in assay [2], in assay [3], in [5], in assay [6] and in assay [7] was inactive. In addition, the result in assay [8], in assay [9], in assay [10], in assay [11], in assay [12] and in assay [13] was inactive. Moreover, the outcome in assay [14], in [16] and in assay [17] was inactive. The potentiation is 35% (active) in [4] and 12.5% (active) in assay [15].
For `CCn1c(NCc2ccco2)nc2ccccc21`, the outcome in assay [1], in [2], in [3], in assay [5], in assay [6] and in [7] was inactive. Also, the outcome in [8], in assay [9], in assay [10], in assay [11], in assay [12] and in assay [13] was inactive. Besides, the result in [14], in assay [16] and in assay [17] was inactive. The potentiation in assay [4] is 8% (active); in assay [15] it was 12.3% (active).
For `O=C1CC2(CCN(S(=O)(=O)c3ccccc3F)CC2)Oc2ccccc21`, the outcome in [1], in assay [2], in assay [3], in assay [5], in assay [6] and in [7] was inactive. Also, the result in assay [8], in assay [9], in assay [10], in assay [11], in assay [12] and in assay [13] was inactive. Also, the outcome in assay [14], in assay [16] and in [17] was inactive. For the same molecule, the potentiation in [4] is 21% (active); in assay [15], 34.2% (active).
Consider `Cc1cc(C)c(C)c(S(=O)(=O)NCc2ccco2)c1C`, for which the result in assay [1], in assay [2], in [3], in assay [4], in [5] and in [6] was inactive. Moreover, the outcome in [7], in [8], in assay [9], in [10], in [11] and in assay [12] was inactive. Moreover, the outcome in assay [13], in [14], in [16] and in assay [17] was inactive. In addition, the potentiation in assay [15] is 28.1% (active).
Consider `CCN1CCN(c2nc(N)c([N+](=O)[O-])c(Nc3ccc(C)c(C)c3)n2)CC1`, for which the result in [1], in [2], in assay [3], in [4], in assay [5] and in [6] was inactive. Further, the outcome in assay [7], in assay [8], in [9], in [10], in assay [11] and in [12] was inactive. Also, the outcome in assay [13], in assay [14], in assay [16] and in [17] was inactive. Moreover, the potentiation in assay [15] is 10.5% (active).
On to `O=c1c2ccccc2nc(SCc2nc3ccccc3s2)n1CCCO`, for which the outcome in assay [1], in assay [2], in assay [3], in assay [4], in assay [5] and in assay [6] was inactive. Further, the result in [7], in assay [8], in assay [9], in assay [10], in [11] and in assay [12] was inactive. The outcome in assay [13], in assay [14], in assay [15], in assay [16] and in assay [17] was inactive.
On to `CC1CCCCC1NS(=O)(=O)c1ccc(S(=O)(=O)N2CCCC2)cc1` (stereo not drawn), for which the result in assay [1], in assay [2], in assay [3], in assay [5], in assay [6] and in assay [7] was inactive. Besides, the result in assay [8], in assay [9], in assay [10], in [11], in [12] and in assay [13] was inactive. Besides, the result in [14], in assay [16] and in assay [17] was inactive. For the same molecule, the potentiation is 32% (active) in [4] and 11.2% (active) in [15].
With `CSCC[C@H](NC(=O)N1CCn2c1nc1ccccc12)C(=O)NCc1ccc(C)cc1`, the outcome in assay [1], in assay [2], in [3], in assay [5], in assay [6] and in [7] was inactive. Besides, the result in assay [8], in assay [9], in [10], in assay [11], in assay [12] and in [13] was inactive. Further, the outcome in [14], in [16] and in assay [17] was inactive. Besides, the potentiation in assay [4] is 30% (active); in assay [15], 6.18% (active).
Take `Cc1ccc(NC(=O)Nc2cccc([N+](=O)[O-])c2)nc1`: the outcome in assay [1], in assay [2], in assay [4], in [5], in [6] and in [7] was inactive. Also, the outcome in [8], in assay [9], in assay [10], in assay [11], in assay [12] and in assay [13] was inactive. For the same molecule, the outcome in assay [14], in assay [16] and in assay [17] was inactive. The potentiation in [3] was 12% (active); in assay [15], 24.5% (active).
For `CC(C)CCn1c(N2CCN(c3cccc(Cl)c3)CC2)nc2c1c(=O)[nH]c(=O)n2C`, the result in assay [1], in [2], in assay [3], in assay [4], in assay [5] and in [6] was inactive. Besides, the outcome in assay [7], in assay [8], in [9], in assay [10], in assay [11] and in [12] was inactive. The result in assay [13], in [14], in assay [15], in assay [16] and in assay [17] was inactive.
With `CCOC(=O)C1(CC2CC2)CCN(Cc2cn[nH]c2-c2cccc(F)c2)CC1`, the outcome in assay [1], in assay [2], in [3], in assay [4], in assay [5] and in [6] was inactive. Besides, the outcome in assay [7], in assay [8], in assay [9], in assay [10], in [11] and in assay [12] was inactive. Also, the result in assay [13], in assay [14], in [15], in assay [16] and in assay [17] was inactive.
